# Activity calls are given as the source filed them. Calls follow the shape of the dose curve; as a rule, active = well fitted activation curve with a large enough effect; inconclusive = small, poorly fitted or top-dose-only effect, or effect the other way; inactive = flat fitted curve, though single readings scatter.
# Test: Cellular Toxicity (caspase-3) Renal Proximal Tubule (AID 667);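 also: cells exposed to compound for 16 hours at 37 °C before detection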
# Conditions: renal proximal tubule cells; series mostly up to 91.7 µM
# Source text: NIH Chemical Genomics Center [NCGC]
# NIH Molecular Libraries Screening Centers Network [MLSCN]
# National Institutes of Environmental Health Sciences [NIEHS]
# National Toxicology Program [NTP]
# We have developed a 1536-well cell-based assay for quantitative high throughput screening (qHTS) against a number of cell lines to determine in vitro caspase 3/7 activity of small molecules. This particular assay uses the primary kidney proximal tubule cells freshly isolated from rat.
# NCGC Assay Protocol Summary:
# The Caspase-Glo 3/7 assay (Promega) is a homogeneous method to measure caspase-3 and caspase-7 activities in cultured cells. The quantitation of caspase 3/7 activity is based on the cleavage of a peptide-aminoluciferin substrate. After caspase cleaves the substrate the free aminoluciferin is liberated and serves as the substrate of luciferase, which generates the light. The luminescent signal is proportional to the amount of caspase 3/7 activity present.
# Using the Caspase-Glo 3/7 assay, the amount of caspase 3/7 activity was measured in the rat kidney proximal tubule cells with complete culture medium following compound treatment for 16 hours. The assay was performed in opaque white 1536-well plates. In the screen, staurosporine and doxorubicin were used as positive controls. Library compounds were measured for their ability to cause the activation of caspase 3/7 in the cell line, as reflected by an increase in luminescence signal, in a concentration-dependent manner. Data were normalized to the controls for basal activity (DMSO only) and 100% stimulation (10 uM staurosporine). AC50 values were determined from concentration-response data modeled with the standard Hill equation.
# qHTS protocol for caspase 3/7 assay in rat kidney proximal tubule cells
# [Step] [Parameter] [Value] [Description]
# 1. Reagent; 5 uL; 1000 rat kidney proximal tubule cells/well
# 2. Time; 5 hr; 37 °C incubation
# 4. Controls; 23 nL; doxorubicin 7 pM to 100 uM & staurosporine 1.4 pM to 20 uM
# 5. Time; 16 hr; 37 °C incubation
# 6. Reagent; 5 uL; Caspase-Glo 3/7 reagent
# 7. Time; 1 hr; Room Temperature
# 8. Detection; Luminescence; Viewlux plate reader
# Keywords: caspase 3/7, apoptosis, rat kidney proximal tubule cells, luminescence, NTPHTS, NTPHTS_NCGC, NIEHS, EPA, DSSTox, MLSMR, MLSCN, NIH Roadmap, qHTS, NCGC
row,SMILES,outcome
1,Oc1ccc(Cl)c(Cl)c1,inactive
2,[N-]=[N+]=[N-],inactive
3,CCCCCCCCCCCOC(=O)c1ccccc1C(=O)OCCCCCCCCCCC,inactive
4,O=[N+]([O-])c1ccc2c3c(cccc13)CC2,inactive
5,C=CC(=O)OC,inactive
6,[C-]1=CC=CC1.[C-]1=CC=CC1.[Cl-].[Cl-].[Ti+4],inactive
7,Cc1cccc(N)c1C,inactive
8,N#C/C=C/C#N,inactive
9,Cc1ccc(N)c(C)c1,inactive
10,CC(C)(C)c1ccccc1O,inactive
11,Cc1ccc([N+](=O)[O-])cc1,inactive
12,CN(C)c1ccc(N)cc1,inactive
13,C=CC(=O)OCCN(C)C,inactive
14,O=c1ccc(=O)[nH][nH]1,inactive
15,ClC=CCl,inactive
16,Cl/C=C/Cl,inactive
17,Cl/C=C\Cl,inactive
18,CC(Cl)(Cl)Cl,inactive
19,Oc1c(Cl)c(Cl)cc(Cl)c1Cl,inactive
20,O=C(O)C(Cl)(Cl)Br,inactive

row,SMILES,outcome
1,O=[N+]([O-])c1ccccc1CCl,inactive
2,CC(C)(C)OOC(=O)c1ccccc1,inactive
3,C=CCBr,inactive
4,Nc1ccc2ccccc2c1,inactive
5,OCC(Cl)CCl (stereo not given),inactive
6,C=CC=O,inactive
7,CC(=O)[O-].CC(=O)[O-].CC(=O)[O-].[Cr+3],inactive
8,NNC(N)=S,inactive
9,O=C(O)C(Cl)Br (stereo not given),inactive
10,Nc1cc(Cl)cc(C(=O)O)c1Cl,inactive
11,CN(C)N=O,inactive
12,BrCC(Br)C1CCC(Br)C(Br)C1 (stereo not given),inactive
13,O=C(Cl)c1ccccc1F,inactive
14,Nc1ccc(-c2ccccc2)cc1,inactive
15,C(CCOCC1CO1)COCC1CO1 (stereo not given),inactive
16,O=[N+]([O-])c1ccccc1-c1ccccc1,inactive
17,CCCCC(CC)COC(=O)c1ccc(C(=O)OCC(CC)CCCC)c(C(=O)OCC(CC)CCCC)c1 (stereo not given),inactive
18,CCCCCCCCCCCCCl,inactive
19,COP(=S)(OC)SCn1nnc2ccccc2c1=O,inactive
20,Cl/C=C/CCl,inactive

# Reference: PubChem BioAssay (NCATS)
